# Screening results deposited in PubChem by National Center for Advancing Translational Sciences (NCATS).
# NS1 inh: blocks influenza NS1 protein function; Potency, µM (series often up to 46.1 µM), for the others: at the top dose activity, positive = more growth; actives 0.4% (n = 270,000); calls by dose curve; further: potency means the concentration at half of the fitted maximal effect; actives are rising curves; nearly all actives have a fitted effect of over 50% in size
#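 In this qHTS, NS1 from influenza A is expressed in budding yeast, where it slows growth. Cells are switched from glucose to 2% galactose medium (pH 6.0, -URA), treated with compound, and growth recovery is read at OD600.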
# Pf growth 48h: P. falciparum growth inhibition at 48 hours (one generation). P. falciparum luciferase growth in erythrocytes, 48 h. Potency, µM (titrated, usually from 28.7 µM), for inactives: at the highest dose activity change, negative = inhibition, hits mostly inhibitors. actives 5.9% (n = 310,000); further: potency means the concentration at half of the fitted maximal effect; on the % scale 0 is the no-effect control and ±100 the full control effect
#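 Luminescence readout; reporter = integrated firefly luciferase in P. falciparum. RBC culture at 2% hematocrit, 0.1% parasitemia final, 37 C/5% CO2; decreased signal taken as growth inhibition.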
# Shiga inhibitor: Shiga toxin inhibition; Vero cells, Shiga toxin protein synthesis inhibition reporter; AID 2315; actives 9.2% (n = 290,000); inhibition, % at 38.7 µM; in the data active means inhibition mostly above about 28%, no sharp cut-off; inactive means mostly below about 43%; further: 0% is about no effect
# Cycloheximide cs: affects cycloheximide protein synthesis inhibition readout, counter-screen | cell reporter, cycloheximide protein synthesis inhibition counterscreen | max response, % | actives 12% (n = 300,000); in the data active means max response mostly above about 13%, no sharp cut-off; inactive means mostly below about 14%; further: read at 38.3 µM for the half of the compounds with a filed dose; 0% is about no effect
# Sm TGR block: S. mansoni TGR enzyme inhibition | actives 3% (n = 360,000) | Potency, µM (top dose mostly 114 µM), for inactives: at the highest dose activity change, negative = inhibition, usual class: inhibitors | purified TGR, DTNB reduction, TNB absorbance 405 nm | Q962Y6; further: potency means the concentration at half of the fitted maximal effect; on the % scale 0 is the no-effect control and ±100 the full control effect; nearly all actives have a fitted effect of over 60% in size
#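 Kinetic colorimetric format: TGR-catalysed, NADPH-driven DTNB reduction monitored via TNB absorbance. Enzyme dispensed at 20 nM; compound exposure 15 min at room temperature before reaction start.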
# Pf growth 96h: P. falciparum growth inhibition at 96 hours; actives 6.9% (n = 320,000); Potency, µM (titrated, usually from 28.7 µM), inactives show at the top dose activity change, negative = inhibition, usual class: inhibitors; P. falciparum luciferase reporter growth, 96 h; further: potency means the concentration at half of the fitted maximal effect; on the % scale 0 is the no-effect control and ±100 the full control effect
#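 Luminescence readout: decreased luciferase signal marks inhibited growth of reporter-expressing P. falciparum in infected red cells (2% hematocrit, 0.05% parasitemia final), exposed to compound two generations (96 h, 37 C, 5% CO2).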
# Starred values were filed as active, the others as inactive; i = inactive; ? = inconclusive; . = no result shown; + = active, no number; [ ] = another dose, or the depositor's remark. Sampled rows, rich in hits. Any-hit rate of the full collection: about 21%. Unless noted, the call rests on the fitted dose curve; in most records, active means well fitted curve in the direction sought with a large enough effect; inconclusive means small, poorly fitted or top-dose-only effect, or another doubt; inactive means no such curve, though single readings can be large; an effect the other way counts as inactive or inconclusive.
SMILES,NS1 inh,Pf growth 48h,Shiga inhibitor,Cycloheximide cs,Sm TGR block,Pf growth 96h
Cc1ccc(NC(=O)Cn2cnc3cc([N+](=O)[O-])ccc3c2=O)c(Cl)c1,5%,?,-5,1,-1%,-19%
COCCNC(=O)c1cc2c(s1)-c1ccc(Cl)cc1SC2,-2%,139%,91*,44*,12%,-28%
NC(N)=Nc1nc(-c2ccccc2)c2ccccc2n1,-1%,12µM*,-5,-1,3%,-18%
O=C(O)/C=C/C(=O)NCCC1=CCCCC1,.,-7%,-11,-1,-21%,?
O=C(NCc1ccccc1F)C1CCCN1C(=O)Nc1ccccc1 (centres undefined),4%,8%,-9,-1,4%,?
Cn1cnnc1SCC(=O)N1c2ccccc2-c2c(ssc2=S)C1(C)C,7%,7%,-12,9,0%,.
CCC(C(=O)Nc1ccccc1F)n1nc(C)c2c(C)n(-c3ccccc3)nc2c1=O (centres undefined),9%,?,-5,-1,9%,15µM*
O=C(N/N=C/c1ccoc1)c1ccc(Cl)cc1,-5%,2.6µM*,-14,-3,45µM*,?
COc1ccccc1NC(=O)c1ccc(CN2CCOCC2)cc1,-1%,43%,13,10,-7%,?
COc1ccccc1-c1noc(-c2ccc(N3CCN(C)CC3)c([N+](=O)[O-])c2)n1,.,.,.,.,5%,.
Cn1cc(C(=O)NC2CCCCC2)c(=O)c2cc(S(=O)(=O)N3CCCC3)ccc21,-1%,-22%,-12,-2,2%,8.3µM*
CCSC1=NC2(CCN(C(=O)NC3CCCCC3)CC2)N=C1c1ccc(Cl)cc1,.,.,.,.,27%,.
Oc1cc(-n2cccn2)c(O)cc1-n1cccn1,-50%,8%,70*,37*,3.5µM*,-1%
C/C(=N/NS(=O)(=O)c1cccc([N+](=O)[O-])c1)c1ccc2c(c1)OCO2,-2%,21%,4,4,-21%,0.83µM*
CCc1c(C)nc(Nc2nc(C)c3cc(OC)ccc3n2)[nH]c1=O,-15%,?,-16,8,2%,-19%[5.75 µM]
CCC(C)c1ccc(NC(=O)c2[nH]c(C)c(C(C)=O)c2C)cc1 (centres undefined),9%,4.7µM*,71*,23*,-14%,3.3µM*
O=C(N/N=C/c1ccc(Cl)cc1Cl)c1ccc2nc[nH]c2c1,-3%,?,53*,24*,-1%,?
CC(=O)N(/N=C1\Sc2ccccc2C1=O)c1ccc(C)cc1C,4%,-17%,121*,59*,3%,i
CSc1cc(-c2ccncc2)nc(-c2ccc(Cl)cc2)c1,-1%,.,-3,-3,3%,15µM*
COc1cccc(-c2cc(C(=O)Nc3cccnc3)no2)c1,-79%,187%,80*,31*,-15%,.
CCc1ccc(C2CC(c3ccc(C)cc3)n3nc(N)nc3N2)cc1 (centres undefined),-1%,.,.,.,.,.
Cc1ccc(S(=O)(=O)Nc2nc3n(n2)C(c2ccc(Cl)cc2)CC(=O)N3)cc1 (centres undefined),-3%,-2%,-21,-2,11%,1%
CC(=O)Nc1cccc(NC(=O)CSc2ccc(-c3ccco3)nn2)c1,7%,?,-5,17,14µM*,9.3µM*
Nc1ccc(C(=O)N/N=C/c2cn(Cc3ccc(F)cc3)c3ccccc23)cc1,13%,6%,107*,33*,2%,?
CCNC(=O)/C(=C/c1cccc([N+](=O)[O-])c1)NC(=O)c1ccc(C)cc1,-8%,-13%,3,-7,2%,149%
SMILES,NS1 inh,Pf growth 48h,Shiga inhibitor,Cycloheximide cs,Sm TGR block,Pf growth 96h
CCOc1ccc(NC(=O)C2CCCN(S(=O)(=O)c3c(C)noc3/C=C/N(C)C)C2)cc1 (centres undefined),.,.,.,.,5%,.
N#Cc1cc(C#N)c(SCC(=O)N2CC(=O)Nc3ccccc32)nc1N,.,?,.,.,-16%,?
CCOc1ccccc1NC(=O)C(OC(=O)c1ccc(O)cc1)c1ccccc1 (centres undefined),-33%,12µM*,-14,-1,-17%,?
CCN(CC)S(=O)(=O)c1ccc(NCC2COc3ccccc3O2)c([N+](=O)[O-])c1 (centres undefined),12%,?,21,20*,-2%,?
CCn1c(SCc2ccc(F)cc2Cl)nnc1-c1nonc1NC(C)=O,.,.,.,.,0%,.
CCCCNC(=O)c1nn2cc(Br)cnc2c1Br,.,30%,22,23*,3%,?
COCCNC(=O)C(c1ccc(F)cc1)N(C(=O)CCC(=O)Nc1nccs1)c1cccc(C)c1 (centres undefined),6%,-15%,-4,-1,26%,3%
NS(=O)(=O)c1ccc2nc(NC(=O)CS(=O)(=O)c3ccccc3)sc2c1,2%,0%,-5,-3,-19%,25%
COC(=O)C1=C(C)NC(C)=C(C(=O)OCCN2CCN(C(c3ccccc3)c3ccccc3)CC2)C1c1cccc([N+](=O)[O-])c1 (centres undefined),.,1.7µM*,.,.,.,2.4µM*
O=C(Nc1ccc(Cl)cc1)[C@@H]1[C@@H]2C(=O)N(c3cccc(F)c3)C(=O)[C@@H]2[C@H]2C=CC=NN21,11%,-2%,5,8,22µM*,-12%
Cc1cc(C(F)(F)Cl)n2ncc(-c3ccccn3)c2n1,-2%,8%,4,-4,4%,5%
O=C(CSc1nc2ncc(Cl)cc2[nH]1)c1ccc2c(c1)OCO2,-12%,?,6,-2,-2%,36%
CCCCCc1cc(O)c2c(c1)OC(C)(C)C1CC=C(C)CC21 (centres undefined),.,2.4µM*,.,.,.,3µM*
CN(CC(=O)Nc1ccc(F)c(F)c1F)C(=O)CC1CCCCC1,.,4%,.,.,2%,-16%
Cc1ccc(C2=NN(C(=O)CSc3nnnn3C)C(c3ccco3)C2)cc1 (centres undefined),.,?,.,.,?,-28%
COc1cc(/C=N/NC(=O)c2ccc(CN(C)S(=O)(=O)c3ccc(C)cc3)cc2)ccc1O,.,-10%,-7,1,-3%,-17%
COc1ccc(COc2ccc3ccc(=O)oc3c2)cc1,-4%,139%,70*,69*,5%,290%
Cc1ccc(CNC(=O)CN2C(=O)c3ccccc3S2(=O)=O)cc1,-2%,3%,-10,-2,17%,?
O=C1NC(N2CCOCC2)=N/C1=C/c1ccc2c(c1)OCO2,.,1%,16,17*,-1%,-29%
CCCOc1ccc(/C(O)=C2\C(=O)C(=O)N(c3ccccn3)C2c2ccccc2F)cc1C (centres undefined),?,20%,24,1,?,-1%
O=[N+]([O-])c1cccc(C2=N[C@@H](Cc3ccccc3)CO2)c1,.,.,+,53*,.,.
CCOC(=O)C1=C(C)NC(C)=C(C(=O)OCCNC(=O)c2cccnc2)C1c1cccc([N+](=O)[O-])c1 (centres undefined),-13%,?,16,3,-28%,9.3µM*
